The test system of test [1] is TRPC4 beta (transient receptor potential cation channel C4), mouse. Briefly: TRPC4 cation channel opening, retest – cell-based, Fluo4 calcium, HEK293 TRPC4beta/mu-opioid, duplicates, 10 µM, confirmation (AID 2426;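 active = fluorescence ratio normalized to control raised more than 50% in primary screen plus both repeat runs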). The following applies: Fluo4 calcium fluorescence, at 10 µM; hits give high values.
Test [2] deals with transient receptor potential cation channel C4 beta (TRPC4), mouse. Nature of the test: TRPC4 cation channel opening, second retest – cell-based, second round, Fluo4, HEK293 TRPC4beta/mu-opioid, 1 µM, confirmation (AID 2461;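 active = primary screen active and over 50% activation in each of two duplicate runs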). The following applies: Fluo4 calcium fluorescence, at 1 µM; hits give high values.
Test [3] relates to TRPC4 (transient receptor potential cation channel C4 beta), mouse. Nature of the test: potentiation of DAMGO EC20 TRPC4 response – cell-based, second round, Fluo-4, HEK293 TRPC4beta/mu-opioid, 1 µM, confirmation (AID 2554;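 active = primary screen hit whose fluorescence ratio, in both repeats, exceeds the weak agonist control mean by 3 SD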). The following applies: DAMGO EC20, Fluo-4 calcium flux, at 1 µM; hits give high values. In general terms: Calcium assays in cells follow changes in intracellular calcium, usually with a dye or a luminescent sensor.

Test [4] deals with TRPC4 beta (transient receptor potential cation channel C4), mouse. Nature of the test: potentiation of DAMGO EC20 TRPC4 response – cell-based, Fluo-4, HEK293 TRPC4beta/mu-opioid, confirmation (AID 2555). The conditions noted are these: DAMGO EC20, Fluo-4 calcium flux, at 10 µM; hits give high values.
Test [5] has as its target Short transient receptor potential channel 4 (Mus musculus) (UniProt Q9QUQ5). Briefly: blockers of DAMGO-evoked TRPC4 calcium flux – cell-based, Fluo4, HEK293 TRPC4beta/mu-opioid, confirmation (AID 2636;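 active = calcium signal cut by more than 3 SD below the full-agonist control yet still positive, in both repeats and the earlier primary screen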). The following applies: at 10 µM; hits give high values.
Test [6] shares this target. Briefly: blockers of DAMGO-evoked TRPC4 calcium flux – cell-based, second round, Fluo4, HEK293 TRPC4beta/mu-opioid, 1 µM, confirmation (AID 2637;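 active = calcium signal ratio cut to more than 3 SD under the fully stimulated control mean yet still positive, in both repeats and the primary screen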;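 as to inhibition: percent of integrated ratio relative to wells lacking test compound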). The following applies: at 1 µM; hits give high values.
For test [7] the target is unchanged. Briefly: calcium entry via TRPC4 opening agents – cell-based, HEK293 TRPC4/mu-opioid, Fluo-4 calcium, dose response (AID 434937;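 active = primary screen activator hit with a dose response curve and TRPC4 channel activation at any tested dose; inactive = no activation, no dose response, or not a primary hit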).
Test [8] has the same target. Nature of the test: potentiation of DAMGO-evoked TRPC4 calcium signal – cell-based, HEK293 TRPC4/mu-opioid, Fluo-4 calcium, EC20 DAMGO, dose response (AID 434941;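 active = earlier screen potentiator hit that boosts the TRPC4 ion channel at some dose, with a dose response; inactive = no potentiation, no dose response, or not a prior hit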;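 also: calcium entry triggered by an EC20 dose of DAMGO at the co-expressed mu-opioid receptor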).
The target of test [9] is Short transient receptor potential channel 6 (Mus musculus) (UniProt Q61143). Nature of the test: TRPC6 blockade by TRPC4 inhibitor hits – cell-based, HEK293, membrane potential dye, duplicate, selectivity assay for TRPC4 inhibitor project, confirmation (AID 434948;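 active = active in primary screen and both duplicates, each dropping signal beyond three positive-control SD with fluorescence still positive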). The conditions noted are these: HEK293 TRPC6, membrane potential dye fluorescence, at 10 µM, stimulated with maximal-effect acetylcholine; hits give high values.

Test [10] shares this target. Nature of the test: TRPC6 opening by TRPC4 activator hits – cell-based, HEK293, membrane potential dye, duplicate, selectivity assay for TRPC4 activator project, confirmation (AID 434950;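 active = membrane potential signal rise above negative control mean plus 3 SD in both duplicates, also active in the earlier TRPC4 screen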). The following applies: HEK293 TRPC6, membrane potential fluorescence, at 10 µM; activation: hits give high values; outcome: activation.
Test [11] shares this target. Nature of the test: positive modulators of mouse TRPC6 channel – HEK293 cells, membrane potential dye, duplicate, selectivity assay for TRPC4 potentiator project, confirmation (AID 434952;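 active = compound raising the membrane signal above positive-control mean plus 3 SD in both repeats, and a primary screen hit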). The conditions noted are these: HEK293 TRPC6, membrane potential dye fluorescence, at 10 µM, maximal acetylcholine added after compound; hits give high values.
Test [12] concerns the target Short transient receptor potential channel 4 (Mus musculus) (UniProt Q9QUQ5). Briefly: calcium flux activators in TRPC4/5HT1a cells, counter-screen for TRPC4 activator project, cell-based, second counter screen, HEK293 TRPC4/5HT1a, Fluo-4 (AID 434977;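 active = calcium signal rise above buffer-control mean plus 5 SD in both duplicates, and also a hit in the primary screen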). The conditions noted are these: Fluo-4 calcium flux, at 10 µM; hits give high values.
Test [13] in a line: serotonin-gated TRPC4 signal block – cell-based, second counter screen, HEK293 TRPC4/5HT1a, Fluo-4, counter-screen for TRPC4 inhibitor project, confirmation (AID 434978;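 active = primary screen active whose calcium signal fell more than 3 SD beyond the full-serotonin control mean in both duplicate plates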;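 as to outcome: serotonin given first at submaximal then at maximal dose after compound preincubation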). The conditions noted are these: Fluo-4 calcium flux, at 10 µM, serotonin added to trigger calcium flux; hits give high values. In general terms: Counterscreens check selectivity or assay interference.
Test [14] relates to TRPC4 (mouse), co-expressed with 5HT1a in HEK293. Nature of the test: enhancement of serotonin-evoked TRPC4 response – cell-based, second counter screen, HEK293 TRPC4/5HT1a, Fluo-4, counter-screen for TRPC4 potentiator project, confirmation (AID 434979;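 active = signal rise over 3 SD above mean of control wells given weak agonist, in both repeats and first screen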). The following applies: Fluo-4 calcium flux, at 10 µM, serotonin added at its EC20 dose; hits give high values.
The nature of test [15]: nonspecific calcium rise without TRPC4 – cell-based, HEK293 mu-opioid receptor line, counter-screen for TRPC4 activator project, confirmation (AID 449723;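 active = hit in primary screen, with calcium signal over 5 SD above buffer well mean in both duplicates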;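 also: counter screen cells carry the mu-opioid receptor alone and lack TRPC4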). The conditions noted are these: HEK293 mu-opioid cells, Fluo-4 calcium fluorescence, at 10 µM; hits give high values.
The nature of test [16]: nonspecific potentiation of DAMGO calcium response – cell-based, HEK293 mu-opioid receptor line, counter-screen for TRPC4 allosteric potentiator project, confirmation (AID 449724;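 active = calcium signal rise more than 3 SD above the low-dose agonist control mean, in both duplicate plates and the primary screen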;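 also: HEK293 cells carrying mu-opioid receptor only with no TRPC4 channel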). The conditions noted are these: HEK293 mu-opioid receptor cells, Fluo-4 calcium flux, at 10 µM, compound added before EC20 DAMGO stimulus; hits give high values.

Molecules are shown by their SMILES. For some of these results: Potency and affinity values are given separately. Active and inactive are the calls of the source.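 The calls were made as follows, unless noted: active = primary screen hit whose calcium fluorescence ratio, in both repeats, exceeds the weak agonist control mean by 3 SD; inactive = the rest.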

Sequence of Short transient receptor potential channel 4 (Mus musculus) (Q9QUQ5 whole entry, looked up): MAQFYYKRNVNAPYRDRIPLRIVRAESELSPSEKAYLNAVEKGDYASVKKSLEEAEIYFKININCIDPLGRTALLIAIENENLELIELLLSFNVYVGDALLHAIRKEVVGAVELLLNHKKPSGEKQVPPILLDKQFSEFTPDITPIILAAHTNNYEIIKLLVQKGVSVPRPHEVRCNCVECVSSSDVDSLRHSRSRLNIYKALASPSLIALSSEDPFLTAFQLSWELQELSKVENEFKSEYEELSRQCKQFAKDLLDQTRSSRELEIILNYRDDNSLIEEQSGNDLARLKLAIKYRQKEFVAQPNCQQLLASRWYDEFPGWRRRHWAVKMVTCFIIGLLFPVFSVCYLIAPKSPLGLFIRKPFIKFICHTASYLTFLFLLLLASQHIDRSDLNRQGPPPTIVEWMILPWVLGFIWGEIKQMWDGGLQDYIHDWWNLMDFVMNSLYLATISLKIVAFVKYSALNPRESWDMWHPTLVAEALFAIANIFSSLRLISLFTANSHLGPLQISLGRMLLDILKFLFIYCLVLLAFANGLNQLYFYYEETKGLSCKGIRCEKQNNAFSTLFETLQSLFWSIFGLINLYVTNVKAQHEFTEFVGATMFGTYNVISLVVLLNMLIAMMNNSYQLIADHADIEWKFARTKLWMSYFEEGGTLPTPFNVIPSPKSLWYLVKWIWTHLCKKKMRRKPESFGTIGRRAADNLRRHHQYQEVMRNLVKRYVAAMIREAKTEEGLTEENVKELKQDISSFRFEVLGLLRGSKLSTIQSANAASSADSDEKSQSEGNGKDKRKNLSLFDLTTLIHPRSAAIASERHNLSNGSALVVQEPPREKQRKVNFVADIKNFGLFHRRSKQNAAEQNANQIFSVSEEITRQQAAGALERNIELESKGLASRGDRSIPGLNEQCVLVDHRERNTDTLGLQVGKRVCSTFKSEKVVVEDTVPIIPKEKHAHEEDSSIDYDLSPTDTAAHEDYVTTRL
Sequence of Short transient receptor potential channel 6 (Mus musculus) (Q61143 whole entry, looked up): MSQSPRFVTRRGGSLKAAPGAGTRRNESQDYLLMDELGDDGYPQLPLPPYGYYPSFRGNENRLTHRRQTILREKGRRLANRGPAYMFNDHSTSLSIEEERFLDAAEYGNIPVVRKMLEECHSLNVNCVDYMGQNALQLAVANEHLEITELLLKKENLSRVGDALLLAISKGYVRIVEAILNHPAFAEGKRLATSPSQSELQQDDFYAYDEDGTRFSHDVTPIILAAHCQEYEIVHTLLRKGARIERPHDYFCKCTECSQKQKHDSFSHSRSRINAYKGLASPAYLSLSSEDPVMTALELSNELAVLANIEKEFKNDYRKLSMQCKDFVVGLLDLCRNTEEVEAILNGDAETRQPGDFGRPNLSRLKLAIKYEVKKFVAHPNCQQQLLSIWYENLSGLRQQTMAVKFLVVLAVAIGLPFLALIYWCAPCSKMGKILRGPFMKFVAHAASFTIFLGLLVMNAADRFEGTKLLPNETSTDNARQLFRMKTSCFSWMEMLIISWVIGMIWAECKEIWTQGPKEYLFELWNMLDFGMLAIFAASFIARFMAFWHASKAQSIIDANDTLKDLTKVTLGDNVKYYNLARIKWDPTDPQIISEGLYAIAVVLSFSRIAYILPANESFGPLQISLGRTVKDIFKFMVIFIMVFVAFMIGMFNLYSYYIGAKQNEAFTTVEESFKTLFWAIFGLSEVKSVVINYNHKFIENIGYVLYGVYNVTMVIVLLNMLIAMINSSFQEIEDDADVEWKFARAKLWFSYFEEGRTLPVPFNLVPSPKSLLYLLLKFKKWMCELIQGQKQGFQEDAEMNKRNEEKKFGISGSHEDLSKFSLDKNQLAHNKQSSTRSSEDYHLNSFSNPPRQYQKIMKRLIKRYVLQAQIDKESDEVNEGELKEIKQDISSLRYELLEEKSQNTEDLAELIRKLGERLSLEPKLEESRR

As usually defined, the inhibition is the percentage by which the read-out fell short of the control. Take `CCC1CCCCN1CCN1C(=O)C2C(C(=O)Nc3ccc(OC)cc3)C3C=CC2(O3)C1C(=O)NC1CCCCC1` (stereo unspecified): the result in test [1], in test [2], in test [3], in test [4], in test [7] and in test [8] was inactive. Further, the molecule was classed as inactive in test [9], in [10], in test [11], in [12], in [13] and in [14]. The result in [15] and in test [16] was inactive. For the same molecule, the inhibition in test [5] was 96% (active); in test [6] it was 90% (active).
Turning to `COCCn1c(SCc2ccc(OC)c(F)c2)nc2ccccc2c1=O`, the result in [1], in [2], in test [3], in [4], in test [6] and in test [7] was inactive. Moreover, the outcome in [8], in test [9], in test [10], in [11], in [12] and in [14] was inactive. In addition, the result in [15] and in [16] was inactive. Besides, the inhibition in test [5] was 95% (active); in test [13] it was 16.1% (active).
As to `O=C(CN1CCCCCC1)N1c2ccccc2Sc2ccccc21`, the outcome in [1], in test [2], in [3], in [4], in [7] and in [8] was inactive. Moreover, the molecule was classed as inactive in test [10], in test [11], in [12], in [14], in test [15] and in [16]. Besides, the inhibition in test [5] is 79% (active); in test [6] it was 56% (active); in test [9], 21% (active); in test [13] it was 29.7% (active).
As to `OCCNCc1cc(Br)ccc1OCc1ccc(F)cc1`, the outcome in test [1], in test [2], in test [3], in test [4], in test [7] and in test [8] was inactive. Moreover, the result in [9], in test [10], in test [11], in test [12], in test [14] and in test [15] was inactive. Besides, in test [16], the result was inactive. The results for the inhibition in [5], in [6] and in [13] were 94% (active), 45% (active) and 21.1% (active), respectively.
Take `Cc1cc(C)c2nc(C)cc(N/N=C/c3ccc(O)cc3)c2c1`: the outcome in test [1], in [2], in [3], in test [4], in test [6] and in [7] was inactive. Moreover, the result in test [8], in test [10], in test [11], in test [12], in [13] and in [14] was inactive. Also, the outcome in [15] and in [16] was inactive. The inhibition in [5] is 91% (active); in [9], 35% (active).
On to `CC(C)(C)CC(C)(C)NCC(O)COc1ccc2c(c1)CCC2` (stereo unspecified), for which the outcome in [1], in [2], in [3], in [4], in test [6] and in test [7] was inactive. Further, the outcome in test [8], in test [9], in test [10], in test [11], in test [12] and in test [13] was inactive. For the same molecule, the result in test [14], in [15] and in test [16] was inactive. Further, the inhibition in test [5] is 100% (active).
Regarding `Cc1c(C(=O)NCC(c2ccco2)N(C)C)oc2c(Cl)cccc12` (stereo unspecified), the result in test [1], in test [2], in test [3], in test [4], in [7] and in [8] was inactive. In addition, the molecule was classed as inactive in test [9], in [10], in test [11], in test [12], in test [13] and in test [14]. Besides, the result in test [15] and in test [16] was inactive. Also, the inhibition is 94% (active) in test [5] and 70% (active) in test [6].
As to `c1ccc(-c2nc(NCc3ccco3)c3ccccc3n2)nc1`, the result in [1], in test [2], in [3], in test [4], in [7] and in [8] was inactive. Also, the outcome in test [10], in test [11], in [12], in test [14], in test [15] and in test [16] was inactive. The inhibition in test [5] is 93% (active); in [6] it was 74% (active); in test [9], 34.5% (active); in test [13], 22.1% (active).
With `N=c1n(CCO)c2ccccc2n1Cc1ccc(Cl)cc1`, the outcome in test [1], in test [2], in [3], in test [4], in test [7] and in test [8] was inactive. In addition, the molecule was called inactive in test [9], in test [10], in test [11], in test [12], in test [14] and in [15]. The result in test [16] was inactive. Further, the inhibition is 96% (active) in test [5], 75% (active) in [6] and 11.9% (active) in test [13].
Take `CC(COc1ccccc1)N1CCC(CO)(Cc2ccccc2)CC1` (stereo unspecified): the outcome in [1], in test [2], in test [3], in test [4], in test [6] and in test [7] was inactive. Further, the outcome in test [8], in test [9], in test [10], in test [11], in test [12] and in [14] was inactive. Also, the result in test [15] and in [16] was inactive. In addition, the inhibition in test [5] was 96% (active); in test [13] it was 22.9% (active).
Turning to `Cc1cc2[nH]c3ccccc3c2c(C)n1`, the outcome in test [1], in [2], in [3], in test [4], in [6] and in [7] was inactive. Besides, the outcome in test [8], in test [10], in [11], in test [12], in [14] and in [15] was inactive. For the same molecule, the result in test [16] was inactive. In addition, the values for the inhibition in [5], in test [9] and in test [13] were 87% (active), 41.5% (active) and 20.3% (active), respectively.
On to `Cc1nc(N2CCN(c3ccccn3)CC2)c2c(C)c(C(=O)N3CCN(c4ccccc4F)CC3)sc2n1`, for which the result in test [1], in [2], in test [3], in test [4], in test [6] and in [7] was inactive. Further, the result in test [8], in [9], in test [10], in [11], in test [12] and in test [13] was inactive. Further, the outcome in test [14], in test [15] and in test [16] was inactive. Also, the inhibition in test [5] is 93% (active).
For `Brc1ccc(CN2C3=NCCCN3c3ccccc32)cc1`, the result in test [1], in [2], in test [3], in test [4], in test [7] and in test [8] was inactive. Moreover, the molecule was classed as inactive in test [9], in [10], in test [11], in test [12], in test [14] and in [15]. In addition, in test [16], the result was inactive. In addition, the inhibition in test [5] was 96% (active); in test [6], 75% (active); in [13], 9.36% (active).
For the molecule `CCCNC(=O)c1nnsc1S(=O)c1ccc(Cl)cc1` (stereo unspecified), the result in [1], in test [2], in test [3], in [4], in [7] and in test [8] was inactive. The molecule was called inactive in test [9], in test [10], in [11], in [12], in test [14] and in test [15]. The result in test [16] was inactive. Further, the inhibition was 88% (active) in test [5], 42% (active) in [6] and 20.3% (active) in test [13].
For `c1csc(-c2nc(NCC3CCCO3)c3ccccc3n2)c1` (stereo unspecified), the result in test [1], in test [2], in test [3], in test [4], in test [6] and in [7] was inactive. For the same molecule, the result in test [8], in [9], in test [10], in test [11], in [12] and in test [14] was inactive. Moreover, the outcome in test [15] and in [16] was inactive. In addition, the inhibition is 79% (active) in [5] and 28% (active) in test [13].
As for `Cc1oc(-c2ccoc2)nc1CN(Cc1ccccc1)CC1CC1`, the result in [1], in test [2], in test [3], in [4], in [6] and in test [7] was inactive. For the same molecule, the outcome in [8], in [9], in [10], in [11], in test [12] and in [13] was inactive. Besides, the result in test [14], in [15] and in test [16] was inactive. Moreover, the inhibition in [5] was 95% (active).

For the origin of these results see PubChem BioAssay.
